This note sets out measurements from PubChem BioAssay (Tox21).

Assay [1] in a line: qHTS assay for small molecule agonists of the p53 signaling pathway (AID 651631; calls by dose curve; also: nearly all actives have a fitted effect of over 15% in size). Summed up:
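Stably transfected HCT-116 cells (beta-lactamase behind p53 response elements) get compounds after a 5 h settling period; 16 h later at 37 °C, FRET substrate is loaded and fluorescence read after 2 h.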
(In general: In qHTS, concentration-response curves come from the screen itself.)

Assay [2] is described as follows: qHTS assay for small molecule agonists of the p53 signaling pathway - cell viability (AID 651633; calls by dose curve;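 also: p53RE-bla HCT reporter cells with a stable beta-lactamase p53 reporter; series mostly up to about 83 µM; nearly all actives have a fitted effect of over 30% in size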). Summed up:
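p53RE-bla cells, seeded at 4,000 per well and rested 5 h at 37 C/5% CO2, received compounds in DMSO for 16 h at 37 C. CellTiter-Glo was then added, and luminescence was read after 30 min at room temperature to gauge cytotoxicity.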

The nature of assay [3]: qHTS assay to test for compound auto fluorescence at 460 nm (blue) in HEK293 cells (AID 720678). Summed up: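 Intrinsic compound fluorescence is recorded in live HEK293 cultures after overnight incubation at 37C, 5% CO2, using excitation 405 nm and emission 460 nm. Values are referenced to triamterene.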
Assay [4] can be described thus: qHTS assay to test for compound auto fluorescence at 535 nm (green) in HEK293 cells (AID 720680).
Assay [5] has as its target Glucocorticoid receptor (Homo sapiens) (UniProt P04150). Kind of assay: qHTS assay to identify small molecule agonists of the glucocorticoid receptor (GR) signaling pathway (AID 720691; active = well fitted activation curve with a large enough effect in the signal ratio in the repeat runs, not every such curve was filed as active; inconclusive = weak or mixed curves, or effect the other way; inactive = no such curve, though single readings can be large or run the other way; the % refers to the signal ratio). In short, it runs like this: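 HeLa GR-bla reporter line; cells pre-incubated 4 h, compound in DMSO 18 h at 37 C; LiveBLAzer B/G FRET substrate 2 h RT; fluorescence intensity read-out.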

Assay [6] can be described thus: qHTS assay for identifying genotoxic compounds that show differential cytotoxicity against isogenic chicken DT40 cell lines with known DNA damage response pathways - wild type cell line (AID 743012). Also: nearly all actives have a fitted effect of over 60% in size. In short, it runs like this:
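CellTiter-Glo luminescence readout of viability in wild type DT40 cells after 40 h compound exposure at 37 C/5% CO2; 300 cells/well; reagent incubated 30 min at room temperature before reading.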

Assay [7] in a line: qHTS assay to identify small molecule antagonists of the androgen receptor (AR) signaling pathway - cell viability counter screen (AID 743033; also: nearly all actives have a fitted effect of over 45% in size).
Assay [8] in a line: qHTS assay to identify small molecule antagonists of the androgen receptor (AR) signaling pathway using the MDA cell line - cell viability counter screen (AID 743041; also: nearly all actives have a fitted effect of over 45% in size). Summed up:
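In this qHTS counter assay, fluorescence intensity after CellTiter-Fluor addition indicated viability of MDA-kb2 AR-luc cells given compounds and R1881 for 16 h at 37C.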

The nature of assay [9]: qHTS assay to identify small molecule antagonists of the thyroid receptor (TR) signaling pathway - cell viability counter screen (AID 743064). Also: nearly all actives have a fitted effect of over 50% in size. Summed up: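 Counter screen for cytotoxicity: compound plus T3 (1 nM final) on GH3.TRE-Luc cells, 23.5 h at 37 °C, then fluorescence viability readout with CellTiter-Fluor.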
The target of assay [10] is Estrogen receptor (Homo sapiens) (UniProt P03372). Kind of assay: qHTS assay to identify small molecule agonists of the estrogen receptor alpha (ER-alpha) signaling pathway (AID 743075; calls by dose curve;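 also: HEK293 GripTite cells with ER-alpha and UAS-driven beta-lactamase reporter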; also: potency is read from the fitted curve at half-maximal effect).
The target is the same in assay [11]. Kind of assay: qHTS assay to identify small molecule agonists of the estrogen receptor alpha (ER-alpha) signaling pathway using the BG1 cell line (AID 743079). Also: nearly all actives have a fitted effect of over 20% in size. Also: potency is read from the fitted curve at half-maximal effect.
A short description of assay [12]: qHTS assay to identify small molecule antagonists of the estrogen receptor alpha (ER-alpha) signaling pathway using the BG1 cell line (AID 743080; calls by dose curve;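 also: BG1 cells stimulated with 17beta-estradiol alongside compound; series mostly up to about 70 µM; nearly all actives have a fitted effect of over 25% in size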). In short, it runs like this: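 Readout is ONE-Glo luminescence, taken 30 min at room temperature after reagent addition, preceded by a CellTiter-Fluor viability read; BG1-Luc-4E2 cells had received compound and 17beta-estradiol for 21.5 h at 37 C.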

The nature of assay [13]: qHTS assay to identify small molecule that activate the aryl hydrocarbon receptor (AhR) signaling pathway - cell viability counter screen (AID 743086).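 Also: HepG2 liver cells carrying the AhR DRE luciferase reporter; series mostly up to about 70 µM; nearly all actives have a fitted effect of over 45% in size.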 In short, it runs like this: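 HepG2-AhR-luc (HG2L7.5c1) cells, 4000/well, were preincubated 5 h at 37C, exposed to compound in qHTS format for 24 hr at 37C, then given CellTiter-Fluor for 30 min; viability was read as fluorescence in the reporter wells.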

Assay [14] addresses Peroxisome proliferator-activated receptor gamma (Homo sapiens) (UniProt P37231). Kind of assay: qHTS assay to identify small molecule agonists of the peroxisome proliferator-activated receptor gamma (PPARg) signaling pathway (AID 743094; active = well fitted activation curve with a large enough effect in the signal ratio in the repeat runs, not every such curve was filed as active; inconclusive = weak or mixed curves, or effect the other way; inactive = no such curve, though single readings can be large or run the other way; the % refers to the signal ratio). Summed up:
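HEK293H PPARg-bla cells, 5 h settle at 37C/5% CO2; compound (DMSO) 17 h, 37C; B/G FRET substrate 1 h RT; fluorescence intensity read-out. qHTS format.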

In assay [15] the target is Nuclear receptor subfamily 1 group I member 2 (Rattus norvegicus) (UniProt Q9R1A7). Put plainly: Rat pregnane X receptor (rPXR) activation by small molecules, qHTS assay (AID 1346983). Also: nearly all actives have a fitted effect of over 20% in size. To be noted: rPXR luciferase reporter cells, One-Glo luminescence, 24 h; max activation: hits give high values. Summed up:
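Cell-based rPXR luciferase reporter assay, 2,000 cells per well, rested 5hr at 37 C before compound addition in DMSO, then 24 hr at 37 C. One-Glo reagent was added and luminescence read after 30 min at room temperature.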

For assay [16], the target named is Nuclear receptor subfamily 1 group I member 2 (Homo sapiens) (UniProt O75469). Kind of assay: CYP3A4 induction through human pregnane X receptor (PXR) by small molecules, qHTS assay (AID 1346984). Also: nearly all actives have a fitted effect of over 40% in size. Also: potency is read from the fitted curve at half-maximal effect. In short, it runs like this: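 HepG2-derived DPX-2 line carrying PXR plus a CYP3A4-promoter luciferase reporter; cells plated 5 hr, compound-exposed 24 hr at 37C. CYP3A4 activity probed with 3uM (final) Luciferin-IPA for 3hr, then luciferase read after One-Glo.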

The target is the same in assay [17]. Put plainly: Human pregnane X receptor (PXR) activation by small molecules, qHTS assay (AID 1346985). Also: nearly all actives have a fitted effect of over 40% in size. Summed up:
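DPX-2 cells (HepG2 co-transfected with a PXR response element and a CYP3A4-promoter luciferase construct) were seeded at 2,000 per well, rested 5 hr at 37C, then exposed to DMSO-dissolved compounds for 24 hr. Activation was read as luciferase luminescence.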

Assay [18] can be described thus: qHTS assay to test for compound auto fluorescence at 590 nm (red) in HEK293 cells (AID 720679). In short, it runs like this:
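Red autofluorescence, HEK293 cells: 2,000 cells/well; attach 4-5 hr 37C; add 23 nL cpd or DMSO; incubate o/n 37C 5% CO2; read Ex540/Em590; Rose Bengal sodium reference.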

Assay [19] can be described thus: qHTS assay to test for compound auto fluorescence at 590 nm (red) in HepG2 cell free culture (AID 720684). Summed up:
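Ex 540 / Em 590 nm read of compound in cell-free MEM (10% FBS). Rose Bengal sodium reference.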

Assay [20] in a line: qHTS assay for identifying genotoxic compounds that show differential cytotoxicity against isogenic chicken DT40 cell lines with known DNA damage response pathways - Rev3 mutant cell line (AID 743014). Also: nearly all actives have a fitted effect of over 55% in size.

Values without a mark were called inactive. Activity calls are given as the source filed them. Unless noted, calls follow the shape of the dose curve; as a rule, active = well fitted curve in the direction sought with a large enough effect in the repeat runs; inconclusive = weak or mixed curves; inactive = no such curve, though single readings can be large; an effect the other way counts as inactive or inconclusive.
% is scaled to controls: 0 for no effect and ±100 for the full control effect.

Chain of Peroxisome proliferator-activated receptor gamma (Homo sapiens) (P37231 whole entry, looked up): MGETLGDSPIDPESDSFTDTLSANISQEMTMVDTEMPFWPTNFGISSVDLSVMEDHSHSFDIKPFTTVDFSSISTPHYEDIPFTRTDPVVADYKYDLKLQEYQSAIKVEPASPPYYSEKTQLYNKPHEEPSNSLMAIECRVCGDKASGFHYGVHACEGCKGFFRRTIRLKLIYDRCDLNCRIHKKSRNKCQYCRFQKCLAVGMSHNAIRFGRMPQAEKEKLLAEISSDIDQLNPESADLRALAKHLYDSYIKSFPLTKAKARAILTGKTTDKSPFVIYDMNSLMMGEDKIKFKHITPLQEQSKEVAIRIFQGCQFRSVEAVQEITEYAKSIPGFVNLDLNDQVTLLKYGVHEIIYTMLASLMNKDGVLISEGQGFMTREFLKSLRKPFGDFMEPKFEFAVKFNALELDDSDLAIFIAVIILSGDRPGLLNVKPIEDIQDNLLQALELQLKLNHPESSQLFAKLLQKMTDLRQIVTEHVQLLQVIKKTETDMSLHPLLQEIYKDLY
Chain of Glucocorticoid receptor (Homo sapiens) (P04150 whole entry, looked up): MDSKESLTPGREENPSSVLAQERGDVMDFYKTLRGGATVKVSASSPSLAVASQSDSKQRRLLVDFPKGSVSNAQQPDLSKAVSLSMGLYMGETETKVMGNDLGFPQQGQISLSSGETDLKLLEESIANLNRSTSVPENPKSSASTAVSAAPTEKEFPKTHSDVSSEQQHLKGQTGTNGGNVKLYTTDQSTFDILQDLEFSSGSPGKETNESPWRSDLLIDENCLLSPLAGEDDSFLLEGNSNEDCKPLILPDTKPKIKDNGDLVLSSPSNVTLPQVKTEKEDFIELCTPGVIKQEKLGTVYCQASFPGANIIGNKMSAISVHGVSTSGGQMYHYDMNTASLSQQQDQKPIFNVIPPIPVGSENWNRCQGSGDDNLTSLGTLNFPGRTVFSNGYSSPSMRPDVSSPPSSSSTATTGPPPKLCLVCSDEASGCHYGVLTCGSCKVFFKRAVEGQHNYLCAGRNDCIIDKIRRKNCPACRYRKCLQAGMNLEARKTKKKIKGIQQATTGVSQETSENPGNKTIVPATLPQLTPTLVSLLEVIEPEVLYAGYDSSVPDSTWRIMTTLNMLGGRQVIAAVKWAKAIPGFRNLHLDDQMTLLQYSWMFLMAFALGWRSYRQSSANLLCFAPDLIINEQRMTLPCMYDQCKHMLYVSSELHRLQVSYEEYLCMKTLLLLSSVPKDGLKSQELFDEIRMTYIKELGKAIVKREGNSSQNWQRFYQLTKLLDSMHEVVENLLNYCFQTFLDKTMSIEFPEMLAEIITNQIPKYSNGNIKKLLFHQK
Chain of Nuclear receptor subfamily 1 group I member 2 (Rattus norvegicus) (Q9R1A7 whole entry, looked up): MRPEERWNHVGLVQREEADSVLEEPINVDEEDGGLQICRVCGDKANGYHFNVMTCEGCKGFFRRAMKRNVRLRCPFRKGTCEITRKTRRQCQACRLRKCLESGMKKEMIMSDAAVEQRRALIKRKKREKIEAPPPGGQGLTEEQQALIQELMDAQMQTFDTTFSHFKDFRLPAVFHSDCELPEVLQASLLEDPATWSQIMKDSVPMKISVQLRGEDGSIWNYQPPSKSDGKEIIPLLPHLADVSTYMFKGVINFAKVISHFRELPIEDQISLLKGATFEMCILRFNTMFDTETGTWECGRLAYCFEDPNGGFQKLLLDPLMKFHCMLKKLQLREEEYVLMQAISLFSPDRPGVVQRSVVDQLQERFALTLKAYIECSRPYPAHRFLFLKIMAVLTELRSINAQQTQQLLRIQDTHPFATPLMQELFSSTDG
Chain of Estrogen receptor (Homo sapiens) (P03372 whole entry, looked up): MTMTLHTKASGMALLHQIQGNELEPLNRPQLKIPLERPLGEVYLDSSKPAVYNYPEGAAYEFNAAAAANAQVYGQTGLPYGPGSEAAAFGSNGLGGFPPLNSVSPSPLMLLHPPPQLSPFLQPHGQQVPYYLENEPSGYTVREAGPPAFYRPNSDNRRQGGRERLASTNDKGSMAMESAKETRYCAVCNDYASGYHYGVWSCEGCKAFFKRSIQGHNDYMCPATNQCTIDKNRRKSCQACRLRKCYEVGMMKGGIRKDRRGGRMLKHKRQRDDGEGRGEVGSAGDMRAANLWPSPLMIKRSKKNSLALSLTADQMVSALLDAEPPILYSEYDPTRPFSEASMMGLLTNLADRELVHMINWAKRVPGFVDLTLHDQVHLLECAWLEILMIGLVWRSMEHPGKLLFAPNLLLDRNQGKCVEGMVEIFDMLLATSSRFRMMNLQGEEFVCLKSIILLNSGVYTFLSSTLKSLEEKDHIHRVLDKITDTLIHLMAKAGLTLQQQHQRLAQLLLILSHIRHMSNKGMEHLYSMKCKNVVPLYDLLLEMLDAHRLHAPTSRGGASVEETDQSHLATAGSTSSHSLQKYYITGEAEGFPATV

For `C[C@@H]([C@H](O)c1ccccc1)N(C)C`, the Potency result in assay [1], in assay [2], in assay [3], in assay [4], in [5] and in assay [6] was “inactive” in each case. Moreover, the Potency result in [7], in assay [8], in assay [9], in assay [10], in assay [11] and in assay [12] was “inactive” each time. Moreover, the Potency result in [13], in assay [14], in assay [16] and in assay [17] was “inactive” in each case. Moreover, the max activation in assay [15] is -2.62%.
`Cc1ccccc1-n1c(CF)nc2ccc(N)cc2c1=O`: the Potency entry in [1], in assay [2], in assay [3], in assay [4], in assay [20] and in assay [7] was “inactive” throughout. The Potency result in assay [8], in assay [9], in [13], in [14] and in assay [17] was “inactive” throughout. The outcome in assay [18] and in assay [19] was inactive. In [15], the max activation is -3.24%. The Potency in assay [16] was 7.08 µM (active).
In the case of `CCOc1ccc2c3c1O[C@H]1[C@@H](O)C=C[C@H]4[C@@H](C2)N(C)CC[C@@]341`, the Potency result in assay [1], in assay [2], in assay [3], in assay [4], in [5] and in [7] was “inactive” in each case. In addition, the Potency result in assay [8], in [10], in [11], in assay [12], in [13] and in assay [14] was “inactive” each time. Also, the Potency entry in assay [17] was “inactive”. The compound was called inactive in assay [18] and in assay [19]. For the same compound, the max activation in assay [15] was -1.03%. Further, the Potency in assay [16] was 7.94 µM (active).
`C[C@]12C=CC(=O)C=C1CC[C@@H]1[C@@H]2CC[C@]2(C)OC(=O)CC[C@@H]12`: the Potency result in assay [1], in assay [2], in assay [3], in assay [6], in [20] and in [7] was “inactive” throughout. The Potency entry in [12], in assay [13], in assay [14], in assay [16] and in assay [17] was “inactive” each time. Besides, the call in [18] and in assay [19] was inactive. Also, the Potency was 21.3 µM [inconclusive] (active) in [10] and 5.31 µM (active) in assay [11]. Further, in assay [15], the max activation was -1.12%.
For `C[C@]12CC[C@H](OS(=O)(=O)O)CC1=CC[C@@H]1[C@@H]2CC[C@]2(C)C(=O)CC[C@@H]12`, the Potency entry in assay [1], in assay [2], in assay [4], in [5], in assay [20] and in assay [7] was “inactive” in each case. In addition, the Potency entry in assay [9], in assay [10], in [12], in [13], in assay [14] and in assay [16] was “inactive” each time. Further, the Potency entry in [17] is “inactive”. For the same compound, the call in assay [19] was inactive. In addition, the Potency in [11] was 13.3 µM (active). For the same compound, the max activation in assay [15] is -3.4%.
As to `[2H]C([2H])([2H])[C@H](N)Cc1ccccc1`, the Potency entry in [1], in [2], in assay [3], in assay [5], in [6] and in [20] was “inactive” each time. In addition, the Potency result in assay [8], in assay [9], in assay [10], in [11], in assay [12] and in assay [13] was “inactive” throughout. Further, the Potency result in assay [14], in assay [16] and in [17] was “inactive” in each case. Also, the outcome in assay [18] and in [19] was inactive. For the same compound, the max activation in assay [15] is -6.9%.
As to `COc1ccc2c3c1O[C@H]1[C@@H](O)C=C[C@H]4[C@@H](C2)NCC[C@@]341`, the Potency result in assay [1], in [3], in assay [4], in assay [5], in assay [6] and in assay [20] was “inactive” throughout. Further, the Potency result in assay [7], in assay [8], in [9], in assay [10], in assay [11] and in assay [12] was “inactive” each time. The Potency result in assay [14], in assay [16] and in assay [17] was “inactive” throughout. Moreover, the call in assay [18] and in [19] was inactive. The max activation in assay [15] is -0.689%.
